# HCMV antiviral – inhibitors of human cytomegalovirus. HFF cells, HCMV-luciferase reporter, 72 h; stronger effect = lower value. activity change, negative = inhibition, % at 57.5 µM. hit rate 4.5% among 410,000; in the data active = activity change below about -60%; inconclusive = no clear call, values can overlap the other calls; inactive = above about -39%
#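 Compounds were evaluated in HFFs infected with an HCMV luciferase reporter virus (MOI 1 PFU/cell). Luciferase in lysates collected 72 h post infection served as the replication measure.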
# FMDV inh – blocks foot and mouth disease virus | FMDV antiviral cell-based qHTS | Potency, µM (highest dose often 57.9 µM), without a hit: top-dose activity change, negative = inhibition, actives largely listed as inhibitors | hit rate 1.2% among 410,000; calls by dose curve; tested in HEK293T cells; note: read-out not given here; potency is the fitted concentration of half-maximal effect; nearly all actives have a fitted effect of over 45% in size
# AmpC inh no detg – AmpC beta-lactamase inhibition without detergent; AmpC nitrocefin hydrolysis, absorbance 480 nm, 0.0001% Triton; Potency, µM (series often up to 57.1 µM), for the others: at the highest dose activity change, negative = inhibition, hits mostly inhibitors; hit rate 0.52% among 330,000;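 note: potency is the fitted concentration of half-maximal effect; plate controls were no compound for no effect and no enzyme for full effect; nearly all actives have a fitted effect of over 20% in size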
# Target sequence (P00811 whole entry, looked up): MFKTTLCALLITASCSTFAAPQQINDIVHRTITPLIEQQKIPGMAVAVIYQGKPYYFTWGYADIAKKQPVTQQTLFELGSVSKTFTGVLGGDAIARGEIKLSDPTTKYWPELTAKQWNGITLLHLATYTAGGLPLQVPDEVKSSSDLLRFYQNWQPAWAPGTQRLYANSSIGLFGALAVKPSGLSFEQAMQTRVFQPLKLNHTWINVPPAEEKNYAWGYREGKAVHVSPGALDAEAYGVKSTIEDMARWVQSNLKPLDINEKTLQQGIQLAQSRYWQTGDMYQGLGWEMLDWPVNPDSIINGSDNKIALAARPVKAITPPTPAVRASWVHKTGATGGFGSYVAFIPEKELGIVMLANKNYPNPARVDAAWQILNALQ
#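 AmpC (5.3 nM in the dispensed reagent) in 20 mM phosphate pH 7.0 with 0.01% (detergent screen) or 0.0001% Triton X-100 was preincubated with compounds for 15 min at room temperature. Nitrocefin was then added from an 800 uM solution, and hydrolysis was followed at 480 nm.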
# AmpC detergent – AmpC beta-lactamase inhibition with detergent present. P00811. AmpC hydrolysis of nitrocefin, absorbance 480 nm, 0.01% Triton. Potency, µM (series often up to 114 µM), for inactives: at the top dose activity change, negative = inhibition, most hits filed as inhibitors. hit rate 0.041% among 370,000. AID 485294;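 note: potency is the fitted concentration of half-maximal effect; 0% = no-compound wells and -100% = no-enzyme wells; nearly all actives have a fitted effect of over 25% in size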
#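 20 mM phosphate pH 7.0 + 0.01% (detergent screen) or 0.0001% Triton X-100; 5.3 nM AmpC reagent; cpd preinc 15 min RT; nitrocefin (800 uM stock) to start; A480 q20 s × 4 min; Activity was normalised to no-enzyme and no-compound control wells.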
# HCV inhibitor – HCV inhibition; Huh7.5.1 HCVcc-Cre infection, luciferase reporter, 44 h; Potency, µM (doses to about 41.8 µM), inactives show at the top dose activity change, negative = inhibition, most hits filed as inhibitors; hit rate 3.4% among 340,000; note: potency is the fitted concentration of half-maximal effect
#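 Infectious HCVcc-Cre (~0.5 moi) was added to cells just after compound, with cells seeded 4 h earlier at 1,000 per well. Luciferase activity after 44 h culture reported infection; substrate was incubated 15 min at room temperature before reading.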
# * marks the source's active call; other numbers are inactive results; ? = inconclusive; · = no result shown; [ ] = remark or other dose. Rows were chosen to be rich in hits. Some 7.3% of all compounds tested hit in one or more screens of this group. Unless noted, calls come from the whole dose curve; as a rule, active = well fitted curve in the direction sought with a large enough effect; inconclusive = small, poorly fitted or top-dose-only effect, or another doubt; inactive = no such curve, though single readings can be large; an effect the other way counts as inactive or inconclusive. Unless noted, % is set by controls: 0 for no effect and ±100 for the full control effect.
SMILES,HCMV antiviral,FMDV inh,AmpC inh no detg,AmpC detergent,HCV inhibitor
COc1ccc(CCNC(=O)C2CC=CCC2C(=O)O)cc1 (stereo not drawn),26.2,-20.7%,-5.3%,-10.4%,14.2%
COc1cccc(/C=N/Nc2nnc(C)n2N)c1O,8.5,-5.0%,-15.9%,1.3%,16.3%
CSc1ccc(CNc2nnnn2C)cc1,-80.6*,-15.8%,-28.1%,0.7%,4.4%
COc1ccc(CCN2CCCn3c2nc2c3c(=O)n(CC(C)C)c(=O)n2C)cc1OC,-30.0,?,92.5%,-0.9%,10µM*
O=[N+]([O-])c1c(O)c(Cl)cc(Cl)c1Cl (tested in a mixture with another compound),18.4,0.0%,·,·,9.4%
O=C(CSc1cccc2cccnc12)Nc1cc(C(=O)O)cc(C(=O)O)c1,12.8,-10.6%,-10.0%,-12.3%,11.2µM*
COC(=O)[C@@]1(Sc2ccc(OC)cc2)CC(=O)N(c2ccc(OC)cc2)[C@@H]1c1ccc(OC(C)C)c(OC)c1,-4.8,·,·,·,·
O=C(CSc1nc(-c2ccccc2)cc(C(F)(F)F)n1)c1cccc([N+](=O)[O-])c1,-26.8,?,-44.8%,-6.8%,?
N#Cc1c(N)n(CCNC(=O)c2ccccc2)c2nc3ccccc3nc12,-66.1*,-20.9%,-11.4%,?,0.0%
COc1ccc(OCC(=O)Nc2ccc(N3CCOCC3)c(Cl)c2)cc1,-18.4,?,-2.3%,0.5%,10µM*
O=C(NC1CC1)C1=C[C@@H](C2CC2)C[C@@H](OCc2ccc(CO)cc2)O1,7.8,-9.5%,-4.0%,0.2%,-8.1%
CCCSc1nc(-n2ncc(C#N)c2N)c2c3c(sc2n1)CCC(C)C3 (stereo not drawn),-6.6,-18.9%,2µM*,-9.1%,14.1µM*
O=C(CN(c1cccc(Br)c1)S(=O)(=O)c1ccccc1)N/N=C/c1cc([N+](=O)[O-])ccc1O,-93.6*,?,·,·,?
COc1ccc(-c2oc(=O)c3cc(OC)c(OC)cc3c2/C=C/c2ccc(OC(C)=O)cc2)cc1,-19.1,-8.4%,5.2%,·,?
CCn1c(=NC(=O)c2ccco2)sc2cccc(F)c21,119.6,41.4%,3.55µM*,?,?
COc1ccc(NC(=O)c2cncc(Br)c2)cc1S(=O)(=O)N1CCCCC1,?,20µM*,-15.8%,-0.3%,?
CCC1CCCCN1C(=O)COc1ccc(N(C)S(=O)(=O)c2ccc(C)cc2)cc1 (stereo not drawn),-27.1,?,84.3%,1.5%,10µM*
O=C(c1ccc(Cl)cc1)C1CCCN(Cc2cccc3cccnc23)C1 (stereo not drawn),-6.8,-16.2%,56.2%,0.5%,?
CCC(C)NC(=O)C1=CCN(S(=O)(=O)c2ccc(C)cc2)CC1 (stereo not drawn),-31.5,-2.6%,0.2%,0.7%,15.9%
N#Cc1ccc(-c2cccnc2)nc1SCc1ccc(Cl)cc1Cl,-21.1,?,-20.1%,-1.1%,-29.0%
CCOc1ccc(-n2c(C)nc3c(cnn3-c3ccc(Cl)cc3)c2=O)cc1,-25.6,-14.7%,-11.4%,-1.7%,10.9%
COc1cc(-c2noc(C)c2/C=C/c2ccc(OC(C)=O)cc2)cc(OC)c1OC,-64.7*,-12.8%,93.8%,?,?
CC(=O)COc1cccc2ccc(/C=C/c3ccc(Br)s3)nc12,36.5,-3.0%,25.7%,-3.9%,11.2µM*
CC(=O)Nc1ccc(S(=O)(=O)NCC(=O)OCC(=O)NNC(=O)c2ccccc2)cc1,-4.9,-18.2%,-16.0%,2.2%,7.9%
COc1ccccc1NC(=S)N(Cc1ccco1)Cc1cc2cccc(C)c2[nH]c1=O,-21.1,-2.8%,-48.5%,-6.1%,?
SMILES,HCMV antiviral,FMDV inh,AmpC inh no detg,AmpC detergent,HCV inhibitor
O=C(CNC(=O)c1ccccc1)Nc1ccc(Br)cc1C(=O)c1ccccc1,-3.7,1.0%,-3.6%,-9.2%,?
CC(CC(C#N)(c1ccccc1)c1ccccc1)N(C)C (stereo not drawn),11.7,-22.6%,0.0%,·,1.6%
O=C(c1cc(COc2ccc3ncccc3c2)on1)N1CCCCCC1,-36.7,-5.9%,24.8%,-3.5%,?
O=C(c1ccccc1)c1coc2ccc(O)c(Cl)c12,28.4,0.0%,-8.8%,5.9%,·
O=S(=O)(c1ccc(Cl)cc1)N1CCN(Cc2ccncc2)CC1,4.3,-13.9%,1.2%,0.8%,9.5%
CNc1cc(-c2ccc(OC)nc2)ncn1,54.0,37.8%,·,·,·
O=C(CN1C(=O)C2(SCC(=O)N2c2cccc(F)c2)c2ccccc21)NCCc1ccccc1 (stereo not drawn),-107.1*,1.4%,·,0.6%,·
COc1ccc(Nc2nnc(SCC(=O)/C=C3/N(C)c4ccccc4C3(C)C)s2)cc1,-74.1*,20µM*,-48.1%,-4.4%,?
Cc1ccc2c(CC(=O)Nc3ccc(S(=O)(=O)N4CCC(C)CC4)cc3)coc2c1,7.4,-5.2%,·,4.2%,·
N#C/C(=C\c1c[nH]c2ccccc12)C(=O)Nc1ncc(Cc2ccc(Cl)cc2Cl)s1,19.3,0.0%,3.7%,3.6%,35.5µM*
COC(=O)c1cc(NC(=O)CC2CCCC2)cc(C(=O)OC)c1,-63.7*,-18.2%,-22.9%,-0.2%,-29.8%
O=C(c1cccs1)N1CCCC(c2nc3c(nnn3Cc3ccccc3Cl)c(=O)[nH]2)C1 (stereo not drawn),10.7,12.7%,-12.9%,-13.0%,15.2%
COc1ccc(/C=C/C(=O)Nc2ccc(C(C)=O)cc2)cc1S(=O)(=O)N1CCOCC1,5.6,-13.7%,·,·,·
CC(=O)Nc1ccc(S(=O)(=O)N2c3ccc(F)cc3CCC2C)cc1 (stereo not drawn),-31.4,-8.9%,·,·,-22.8%
Cc1cc(C(=O)CSc2nncs2)c(C)n1-c1ccc2c(c1)OCO2,-69.1*,·,0.282µM*,?,?
Clc1ccc(CSc2ncn[nH]2)cc1,-3.4,28.8%,-14.6%,-0.5%,-1.9%
Cc1cc(NC(=O)Cc2ccccc2)nc2c1c(=O)oc1ccccc12,-3.3,-6.4%,6.31µM*,?,-10.4%
CC1=CCC2C(=O)N(c3cccc(C(=O)Nc4ccccc4Cl)c3)C(=O)C2C1 (stereo not drawn),5.8,10.4%,2.3%,1.8%,16.6%
Cc1ccccc1C(=O)Nc1cc(-c2cc(C(C)(C)C)oc2C)nn1C,-62.8*,-29.1%,84.4%,-7.5%,?
COc1ccc(CN2CCC(C(=O)c3ccc(Cl)cc3)CC2)cc1,-36.8,-16.6%,-6.9%,-11.8%,11.2µM*
Cc1nc(-n2ncc(C#N)c2N)c2c3c(sc2n1)CCC3,-16.9,-8.0%,-25.4%,?,?
Cn1c(=O)n(Cc2ccc(F)cc2)c(=O)c2c1nc1n2CCCN1C1CCCCC1,-67.1*,?,-1.1%,-9.1%,11.7%
Cc1ccc(-n2nc3ccc(NC(=O)/C=C/c4ccco4)cc3n2)cc1,37.4,30.4%,28.2µM*,-8.2%,?
O=C(Nc1cccc(-c2cccc(Cl)c2)c1)C1CCN(Cc2ccccn2)CC1,-74.3*,-20.0%,174.6%,0.1%,10µM*
CCOc1ccc(N(CC(=O)NCC2CCCO2)C(=O)CCC(=O)Nc2nccs2)cc1 (stereo not drawn),-26.3,-13.7%,8.1%,-2.8%,22.4µM*
